In the library only some 2.2% were active in any assay of this set; here they are far more common.
Shn3 inh set2: reduction of Shn3 3'UTR firefly luciferase signal, primary screen, Schnurri-3 inhibitor project, cell-based, Clone20 osteoblasts, set 2; Clone20 osteoblast Shn3 3'UTR firefly luciferase, 24 h; inhibition, % at 12.5 µM; actives 0.52% (n = 360,000);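 active means mean inhibition of at least 75% with every replicate also reaching 75%; inconclusive means mean inhibition at least 75% but some replicate below; inactive means mean inhibition below 75%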
PfHsp90 yeast 2: growth inhibition of PfHsp90-expressing yeast, primary screen, antimalarial PfHsp90 inhibitor project, S. cerevisiae, BacTiter-Glo luminescence, single point, set 2; actives 0.32% (n = 310,000); AID 504621, 2011; BacTiter-Glo ATP, 48 h; yeast lacking PDR1 and PDR3 efflux regulators; inhibition, % at 9.4 µM;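 active means every replicate shows inhibition above about 80%, whatever the replicate mean, limit read from the data; inconclusive means mean inhibition reaches the set limit but some replicate falls short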
Beta apoptosis: inhibitors of cytokine-induced beta cell apoptosis, primary screen, luminescence; INS-1E cytokine-induced death, ATP luminescence, 48 h; percent of positive-control rescue, neutral wells zero; protection from apoptosis, % (concentration not given with the values); actives 0.8% (n = 300,000);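 active means Every replicate reaches about 75%, or at least half do and their mean reaches it too, limit read from the data; inconclusive means At least half of replicates reach the limit but their mean does not; inactive means Under half of replicates reach the limit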;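 further: higher means more ATP so stronger rescue from cytokine killing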
CSC inhib: cancer stem cell viability inhibitors, primary screen, luminescence | cancer stem cell-like cells viability | inhibition, % at 7.5 µM | actives 1.1% (n = 300,000); in the data active means inhibition above about 75%; inconclusive means no clear call, values can overlap the other calls; tested in HMLE shEcad cells
Calb FLC: C. albicans growth inhibition with fluconazole, primary screen, CaCi-2 strain, Alamar Blue fluorescence. C. albicans CaCi-2 (fluconazole-resistant clinical isolate) + fluconazole, 48 h. growth inhibition, % (concentration not given with the values). actives 0.57% (n = 300,000). AID 1979, 2009;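 active means growth inhibition above about 58% in most replicates, limit read from the data, passing the limit was not always enough; inconclusive means exactly half the replicates above a set limit; inactive means most replicates below a set limit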;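 further: all wells also contain fluconazole at 8 µg/ml as a sub-toxic cotreatment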
A number is an active result; . = inactive; ? = inconclusive; / = no result given.

SMILES	Shn3 inh set2	PfHsp90 yeast 2	Beta apoptosis	CSC inhib	Calb FLC
COc1ccc2c(=O)cc(-c3cccnc3)oc2c1OC	.	.	.	.	.
CCOc1ccc(/C=N/Nc2ccc(Cl)nn2)c(O)c1	.	.	119	.	.
Cc1nn(C)c2ncc(C(=O)c3cc(F)ccc3O)cc12	.	/	.	.	.
CCOc1cc(/C=N/NC(=O)C2CC2)ccc1OC(C)C	.	.	.	.	.
CC(=O)N1CCc2cc(S(=O)(=O)NCCC3=CCCCC3)ccc21	.	.	87.5	/	.
C=CCSC(=C(C#N)C#N)c1cc2c([nH]1)CCCC2	.	.	.	101	/
O=S(=O)(O)c1cc(Cl)cc(N=Nc2ccc(O)cc2O)c1O	.	.	/	/	/
Cc1cccc2c1-c1sc(C(=O)N3CCCCC3)cc1CO2	.	.	.	/	.
O=C(Nc1ccc(Cl)cc1)C1=Cc2cc(Cl)ccc2OC1	.	.	.	.	.
Cc1ccc(C(=O)N2CCCC2)cc1S(=O)(=O)N1CCCCC1	.	.	.	.	.
C/C(=N\NC(=O)c1cccc2ccccc12)c1ccccn1	90	.	/	/	.
Cc1cccc(CS(=O)(=O)c2ncc(Cl)c(C(=O)NCc3ccccc3)n2)c1	95	.	.	.	.
N/C(Cc1ccc(Cl)cc1)=N\OC(=O)c1ccc2ccccc2c1	.	.	.	.	.
S=c1[nH]nc(C2CCCCC2)n1/N=C/c1ccc(Br)s1	.	/	.	.	90
Cc1ccc(NC(=S)NNC(=S)Nc2cccc(C(F)(F)F)c2)cc1	/	.	.	.	.
O=C(O)c1ccc(-c2nc(-c3ccc(Cl)cc3)cs2)cc1	.	.	/	/	91
CC(=O)OC[C@H]1O[C@@H](Oc2cc(O)cc3oc(-c4ccc(O)cc4)cc(=O)c23)[C@H](O[C@@H]2O[C@@H](C)[C@H](O)[C@@H](O)[C@H]2O)[C@@H](O)[C@@H]1O	.	.	.	.	/
Cc1cc(C)n2nc(SCc3nnc(SCc4ccccc4C)s3)nc2n1	.	.	103	.	.
Oc1[nH]c2c(Cl)cc(Cl)cc2c1N=NC(=S)NCC1CCCO1 (stereo not given)	.	.	.	/	97.0
O=c1cc(C(Cl)(Cl)Cl)oc2c1ccc1ccccc12	.	.	.	116	.
COc1ccc2sc(-c3ccccc3OC)c(-c3ccc(OCCN4CCOCC4)cc3)c2c1	.	.	/	/	/
Oc1cc2c(cc1CN1CCc3ccccc3C1)OCO2	.	.	.	.	.
CC(C)=CC(=O)Nc1ccc(Cl)cc1	.	.	.	.	.
Cc1ccc(NC(=O)c2c(-c3c(F)cccc3Cl)noc2C)cc1F	.	.	96	.	.
COc1ccc(/C=C/c2ccc3ccccc3[n+]2C)cc1OC	92.1	.	.	.	.
SMILES	Shn3 inh set2	PfHsp90 yeast 2	Beta apoptosis	CSC inhib	Calb FLC
C/C(=N\NC(=O)c1ccccc1Cl)c1ccccn1	92	.	93	.	.
CC(C)(C)c1cc(NCCCn2ccnc2)n2ncc(-c3ccccc3)c2n1	/	.	114	.	.
Cc1sc2c(c1C)CN(CCN1CCOCC1)CN2C(=O)c1ccccc1	.	.	.	.	.
Cc1ccc(-c2nc3c(c(SCC(=O)N4CCOCC4)n2)COC(C)(C)C3)cc1	.	.	.	.	.
O=C1OC(c2ccc(O)cc2)(c2ccc(O)cc2)c2ccccc21	.	.	.	.	/
CC1(C)CC(=O)C2=C(C1)OC1=C(C(=O)CC(C)(C)C1)C2c1ccc(O)c([N+](=O)[O-])c1	.	.	.	.	.
Oc1c(Br)cc(Br)cc1/C=N/Nc1ccc(Cl)nn1	95	.	98	100	83
O=C(CSC1=NS(=O)(=O)c2cc(Cl)ccc2N1)Nc1cccc(F)c1	.	.	.	.	.
O=C(COc1cc(O)c2c(=O)c3ccccc3oc2c1)OCc1ccccc1	.	.	.	.	.
O=C(CCl)N(c1ccc(Cl)cc1)c1c[nH]c2ccccc12	98	.	.	88	113
Cc1nn(CCC(=O)O)c2nc(-c3cccnc3)cc(C(F)(F)F)c12	.	.	.	.	.
COc1ccc(N(C(=O)c2ccncc2)S(=O)(=O)c2ccc(F)cc2)cc1	.	/	/	.	.
CC(C)CC(NC(=O)c1ccc(Cl)cc1)C(=O)OCC(=O)c1ccc2c(c1)NC(=O)CO2 (stereo not given)	87	.	.	.	.
Cn1cccc1/C=N/NC(=O)Cc1cccs1	.	/	105	.	.
CC(C)(C)C(=O)NC(=S)NNC(=O)c1sc2ccccc2c1Cl	91	99	.	/	88
C[C@H]1CN([C@@H](C)CO)C(=O)c2cccc(NC(=O)Nc3ccc(C(F)(F)F)cc3)c2O[C@@H]1CN(C)S(=O)(=O)c1ccc(Cl)cc1	.	.	.	130.1	/
COc1cccc(/C=N/NC(=O)c2cc3cc([N+](=O)[O-])ccc3s2)c1O	91	.	82	106	.
Cc1ccc2ccc3ccc(C)nc3c2n1	?	.	78	.	/
O=C(O)c1cc2c([nH]c1=O)CCCC2	.	.	.	.	.
COc1ccc(/C=C(/C(=O)c2cccs2)N2C=CC=CC2=C(C#N)C#N)cc1	.	.	/	/	.
O=c1nc(/C=C/c2cc([N+](=O)[O-])ccc2Cl)cc(C(F)(F)F)[nH]1	.	/	.	/	89
C/C(=N\NC(=S)Nc1ccccc1C)c1cc2ccccc2o1	.	.	77.8	.	.
O=c1nc(/C=C/c2cccn2-c2ccc([N+](=O)[O-])cc2)cc(C(F)(F)F)[nH]1	.	.	.	.	.
CC(=NNC(=S)Nc1cccc(C)c1)c1ccccn1	93	112	/	/	/
CCN1C(=O)[C@H]2[C@@H](c3ccc(Cl)cc3)N3C(=O)CN(CC4CC4)C(=O)[C@@]3(Cc3ccccc3)[C@H]2C1=O	.	.	.	.	.
SMILES	Shn3 inh set2	PfHsp90 yeast 2	Beta apoptosis	CSC inhib	Calb FLC
CCN(CC)CCOC(=O)/C=C/c1ccccc1	.	.	.	.	.
Oc1c(CN2CCCCC2)ccc2cccnc12	.	.	/	/	/
CC(CC(=O)N1CCN(c2ccc(C(F)(F)F)cn2)CC1)n1ccnc1 (stereo not given)	.	.	.	.	.
Cc1cc(C)cc(OCC(=O)OCC(=O)NC2CC2)c1	.	.	.	.	/
Cc1ccccc1NC(=O)c1nc(S(C)(=O)=O)ncc1Cl	97	.	.	.	.
COc1ccc(S(=O)(=O)N(C(=O)c2ccncc2)c2ccc(OC(=O)c3ccncc3)cc2)cc1	.	91	.	.	.
